Here are results for 22 molecules from PubChem BioAssay (Tox21).

The nature of test [1]: qHTS assay to identify small molecule antagonists of the retinoic acid receptor (RAR) signaling pathway (AID 1159552; note: nearly all actives have a fitted effect of over 50% in size; note: potency is the fitted concentration of half-maximal effect). The procedure, abridged:
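Quantitative HTS in C3RL4 RARE-luciferase reporter cells. Compounds were added with 1 uM (final) retinol; luminescence was read after 6 hr.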
A general note: Quantitative high-throughput screening tests each substance at several concentrations.

Test [2] is described as follows: qHTS assay to identify small molecule agonists of the retinoic acid receptor (RAR) signaling pathway (AID 1159553). Note: potency is the fitted concentration of half-maximal effect. The essentials:
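Luminescence from a RARE-driven luciferase reporter in C3RL4 cells served as the read-out, measured after 30 min with detection reagent at room temperature. Compounds in DMSO were applied for 6 hr at 37 C following overnight seeding.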

A short description of test [3]: qHTS assay to identify small molecule antagonists of the retinoid acid receptor (RAR) signaling pathway - cell viability counter screen (AID 1159551). Note: nearly all actives have a fitted effect of over 35% in size. The procedure, abridged:
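Luminescent ATP quantitation (CellTiter-Glo) gave cell viability in C3RL4 cells exposed to test chemicals for 6 h at 37 C alongside 1 uM final retinol.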

Test [4] can be described thus: qHTS assay to identify small molecule antagonists of the estrogen related receptor (ERR) signaling pathway - cell viability counter screen (AID 1224818). Note: series mostly up to about 46 µM. The essentials: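 Multiplexed counter screen to separate cytotoxic compounds from true ERR modulators. ERR cells received DMSO-dissolved compounds after a 6 h pre-incubation, were exposed 17.5 h at 37 C, then assayed with CellTiter-Fluor fluorescence.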

The nature of test [5]: qHTS assay to identify small molecule antagonists of the estrogen related receptor (ERR) signaling pathway (AID 1224819;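 note: luminescence from an ERR-driven luciferase reporter measured with One-Glo reagent; series mostly up to about 46 µM; nearly all actives have a fitted effect of over 50% in size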). The essentials: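 Seed ERR cells 2,000/well; rest 6 h at 37 C/5% CO2; pin compounds in DMSO; incubate 18 h at 37 C; add One-Glo; wait 30 min at room temperature; measure luminescence.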
A short description of test [6]: qHTS assay to identify small molecule agonists of the estrogen related receptor (ERR) signaling pathway (AID 1224820). The essentials:
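Quantitative HTS of the LOPAC library used NTP ERR reporter cells treated 18 h at 37 C. Signal is luminescence after One-Glo addition and a 30 min room-temperature incubation.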

Test [7] can be described thus: qHTS assay to identify small molecule antagonists of the estrogen related receptor signaling pathway with the pleiotropic PPARgamma coactivator (PGC) cell viability counter screen (AID 1224822; note: potency is the fitted concentration of half-maximal effect). The procedure, abridged: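 Cells: PGC/ERR, 2,000/well, 1536-well format. Pre-incubation 6 h, 37 C/5% CO2. Compound exposure 17.5 h, 37 C. Detection: CellTiter-Fluor, 30 min, fluorescence.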

In test [8] the test system is estrogen-related receptor alpha (ERRalpha) with PGC-1alpha coactivator, human. The experiment in a line: qHTS assay to identify small molecule antagonists of the estrogen related receptor signaling pathway with the pleiotropic PPARgamma coactivator (PGC) (AID 1224821; calls by dose curve; note: nearly all actives have a fitted effect of over 50% in size; note: potency is the fitted concentration of half-maximal effect). The essentials:
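Quantitative HTS for antagonism: PGC/ERR cells received compounds after 6 h attachment and were incubated 18 h at 37 C, with luminescence (One-Glo) as the endpoint.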

Results filed as inconclusive are left out. Activity calls are given as the source filed them. Unless noted, calls come from the whole dose curve; as a rule, active = well fitted curve in the direction sought with a large enough effect in the repeat runs; inconclusive = weak or mixed curves; inactive = no such curve, though single readings can be large; an effect the other way counts as inactive or inconclusive.

`CO/N=C(/C(=O)OC)c1ccccc1COc1ccccc1C`: the Potency in test [1] is 7.7 µM (active). Moreover, the Potency result in test [2] was “inactive”.
Regarding `CC(C)N(C(=O)COc1nnc(C(F)(F)F)s1)c1ccc(F)cc1`, the Potency entry in test [3] and in test [1] was “inactive” in each case.
Turning to `CC[C@H]1C[C@H]2[C@@H]3CCC4=CC(=O)CC[C@@H]4[C@H]3CC[C@]2(C)[C@H]1O`, the Potency entry in test [3], in test [1] and in test [2] was “inactive” each time.
As to `CCCCCCCCCC(=O)O[C@H]1CC[C@H]2[C@@H]3CCC4=CC(=O)CC[C@@H]4[C@H]3CC[C@]12C`, the Potency entry in test [3] and in test [1] was “inactive” throughout.
As for `O=C(Nc1ccccc1)Nc1cnns1`, the Potency entry in test [3], in test [1] and in test [2] was “inactive” throughout.
Turning to `COP(=S)(OC)Oc1ccc([N+](=O)[O-])cc1Cl`, the Potency result in test [3] and in test [1] was “inactive” throughout.
As to `Cc1ccccc1C(=O)Nc1cccc(OC(C)C)c1`, the Potency result in test [3] is “inactive”.
`CC(C)N(CCC(C(N)=O)(c1ccccc1)c1ccccn1)C(C)C` (centres undefined): the Potency result in test [3], in test [1], in test [2] and in test [7] was “inactive” throughout. In addition, the outcome in test [4], in test [5] and in test [6] was inactive.
For `COCCOCCO`, the Potency entry in test [3], in test [8] and in test [7] was “inactive” throughout. Besides, the outcome in test [4], in test [5] and in test [6] was inactive.
With `O=C=Nc1ccc(Cl)cc1`, the Potency result in test [3] and in test [1] was “inactive” each time. Also, the Potency in test [2] was 24.3 µM (active).
As for `NC(=O)CI`, the Potency result in test [3] and in test [2] was “inactive” in each case. Moreover, the call in test [4], in test [5] and in test [6] was inactive. Further, the figures for the Potency in test [8] and in test [7] were 11.9 µM (active) and 12.3 µM (active), respectively.
For `COC1=CC(=O)O[C@@H](CCc2ccccc2)C1`, the Potency entry in test [3], in test [1] and in test [2] was “inactive” throughout.
On to `C(=NC1CCCCC1)=NC1CCCCC1`, for which the Potency entry in test [3], in test [1] and in test [2] was “inactive” throughout.
Take `CCCN(CC1CC1)c1c([N+](=O)[O-])cc(C(F)(F)F)cc1[N+](=O)[O-]`: the Potency result in test [3] and in test [2] was “inactive” in each case.
As for `Clc1ccc(C(OCCN2CCCCC2)c2ccccc2)cc1` (centres undefined), the Potency result in test [3] was “inactive”.
Regarding `COP(=S)(Oc1cc(Cl)c(Br)cc1Cl)c1ccccc1` (centres undefined), the Potency result in test [3] and in test [2] was “inactive” throughout.
On to `CCCN(CCCl)c1c([N+](=O)[O-])cc(C(F)(F)F)cc1[N+](=O)[O-]`, for which the Potency result in test [3] and in test [2] was “inactive” each time.
Take `CCC(C)(NC(=O)c1cc(Cl)c(C)c(Cl)c1)C(=O)CCl` (centres undefined): the Potency in test [1] was 4.89 µM (active).
Regarding `CNP(=O)(OC)Oc1ccc(C(C)(C)C)cc1Cl` (centres undefined), the Potency result in test [3], in test [1] and in test [2] was “inactive” in each case.
For the molecule `CCOP(O)OCC`, the Potency result in test [3], in test [1] and in test [2] was “inactive” in each case.
Turning to `CCO[C@H]1O[C@@H]2OC3(C)CC[C@H]4[C@H](C)CC[C@@H]([C@H]1C)[C@@]24OO3`, the Potency entry in test [3], in test [1] and in test [2] was “inactive” in each case.
Take `OCCCBr`: the Potency result in test [3], in test [1], in test [2], in test [8] and in test [7] was “inactive” each time. Also, the call in test [4], in test [5] and in test [6] was inactive.
